ALOX12 inh – Primary qHTS assay for inhibitors of human arachidonate 12S-lipoxygenase (ALOX12): Round 2 | AID 1671190, 2021 | purified 12hLO, xylenol orange hydroperoxide absorbance | 580,000 compounds, 1.1% hits | Potency, µM (highest dose often 108 µM), hits mostly inhibitors
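Hydroperoxide product was detected by ferrous iron/xylenol orange as the 573 to 405 nm absorbance ratio. Arachidonic acid at 40 uM (final) was turned over for 30 min at room temperature by 150 nM human 12hLO, pH 7.0 Hepes buffer, after 15 min compound preincubation.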
PLK1 PBD inh – qHTS for Inhibitors of PLK1-PDB (polo-like kinase 1 - polo-box domain): Primary Screen; Serine/threonine-protein kinase PLK1 (Homo sapiens), P53350; Plk1 PBD binding of FITC phosphopeptide, fluorescence polarization; Potency, µM, usual class: inhibitors; 360,000 compounds, 2.8% hits; AID 720504, 2013; further: series mostly up to about 57 µM; nearly all actives have a fitted effect of over 65% in size
HP1b binding inh – HTS for Inhibitors of HP1-beta Chromodomain Interactions with Methylated Histone Tails | Chromobox protein homolog 1 (Homo sapiens), P83916 | AlphaScreen HP1-beta / biotin-H3K9me3 peptide binding | Potency, µM (highest dose often 114 µM), hits mostly inhibitors | 390,000 compounds, 0.56% hits; further: nearly all actives have a fitted effect of over 70% in size
Target sequence (P83916 whole entry, looked up): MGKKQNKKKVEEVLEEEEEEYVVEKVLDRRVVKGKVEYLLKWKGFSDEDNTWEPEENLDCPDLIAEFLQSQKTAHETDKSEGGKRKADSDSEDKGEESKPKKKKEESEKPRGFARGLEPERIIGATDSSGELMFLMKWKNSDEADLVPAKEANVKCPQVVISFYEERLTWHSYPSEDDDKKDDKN
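HP1-beta protein (50 nM final) preincubated 30 min at room temperature with biotinylated H3(1-18)K9me3 peptide (50 nM) in PBS pH 7.4, 0.01% Tween-20, then compound added for 30 min. AlphaScreen streptavidin donor/nickel chelate acceptor beads (10 ug/mL final), 30 min dark, luminescence read.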
JMJD2A Tudor – qHTS Assay for Inhibitors of JMJD2A-Tudor Domain. Lysine-specific demethylase 4A (Homo sapiens), O75164. AlphaScreen JMJD2A-Tudor / H3K4me3 peptide binding. Potency, µM (doses to about 114 µM), usual class: inhibitors. 390,000 compounds, 4.4% hits. AID 504339, 2011; further: nearly all actives have a fitted effect of over 50% in size
BAZ2B block – qHTS Assay for Inhibitors of BAZ2B; AID 504333, 2011; Potency, µM (titrated, usually from 114 µM), most hits filed as inhibitors; 360,000 compounds, 4.4% hits; AlphaScreen BAZ2B-H3K14Ac peptide displacement; further: nearly all actives have a fitted effect of over 60% in size
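Inhibition is scored as reduced AlphaScreen emission. The BAZ2B/b-H3(5-23)K14Ac complex (50 nM each) in PBS pH 7.4, 0.01% Tween-20 meets compound (up to 110 uM) for 30 min at RT before bead addition.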
G9a block – qHTS Assay for Inhibitors of Histone Lysine Methyltransferase G9a. 350,000 compounds, 8.8% hits. Potency, µM (highest dose often 102 µM), usual class: inhibitors. G9a H3K9 monomethylation, AlphaScreen, 2 h. AID 504332, 2011. Histone-lysine N-methyltransferase EHMT2 (Homo sapiens), Q96KQ7; further: nearly all actives have a fitted effect of over 75% in size
Target sequence (Q96KQ7 913-1193 limits assumed): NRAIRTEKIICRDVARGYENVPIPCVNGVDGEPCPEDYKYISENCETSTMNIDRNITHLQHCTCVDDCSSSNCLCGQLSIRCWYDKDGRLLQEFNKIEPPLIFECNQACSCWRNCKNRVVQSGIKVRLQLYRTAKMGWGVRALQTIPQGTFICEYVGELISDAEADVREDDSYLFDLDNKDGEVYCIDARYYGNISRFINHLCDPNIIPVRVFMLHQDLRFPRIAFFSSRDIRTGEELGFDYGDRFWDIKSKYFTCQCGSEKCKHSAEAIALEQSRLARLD
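G9a (20 nM) preincubated 15 min RT with compounds, then 500 nM biotinylated H3K9 peptide and 20 uM SAM added; 2 h RT reaction. Monomethyl-H3K9 product detected by AlphaScreen with anti-H3K9me1 antibody, streptavidin donor and anti-rabbit IgG acceptor beads.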
Each line names hits and unclear results; the compound was inactive in the other large screens; ! = not confirmed by another sample. In the library only some 9% were active in any assay of this set; here they are far more common. The call rests on the fitted dose curve; in most records, active means well fitted curve in the direction sought with a large enough effect; inconclusive means small, poorly fitted or top-dose-only effect, or another doubt; inactive means no such curve, though single readings can be large; an effect the other way counts as inactive or inconclusive.

CCOc1ccc(CN2CCN(C(=O)c3cccc4ccccc34)CC2)cc1	ALOX12 inh inconclusive, HP1b binding inh inconclusive, JMJD2A Tudor 25µM, BAZ2B block 45µM, G9a block 14µM
CNCCNS(=O)(=O)c1cccc2cnccc12	G9a block 30µM (no result: PLK1 PBD inh, HP1b binding inh, JMJD2A Tudor, BAZ2B block)
Nc1ccccc1Oc1ccccc1	none (no result: PLK1 PBD inh, HP1b binding inh, JMJD2A Tudor, BAZ2B block, G9a block)
CN(C(=O)COC(=O)c1ccccc1C(=O)N(C)c1ccccc1)c1ccccc1	ALOX12 inh inconclusive
Cc1cccc(-c2c3c(=O)n(C)c(=O)n(C)c3cn2CC2CCCO2)c1 (centres undefined)	G9a block 40µM
CC(=O)N1CCC(N2CCOC[C@H]2c2ncc(-c3ccc(S(C)(=O)=O)cc3)[nH]2)CC1	none (no result: PLK1 PBD inh, HP1b binding inh, JMJD2A Tudor, BAZ2B block, G9a block)
N#Cc1c(-c2ccco2)cc(-c2ccc(F)cc2)nc1N	ALOX12 inh 5.6µM, PLK1 PBD inh inconclusive, G9a block inconclusive
C[C@@H](Cc1cccc(C(F)(F)F)c1)NCCOC(=O)c1ccccc1	none (no result: ALOX12 inh, PLK1 PBD inh, HP1b binding inh, JMJD2A Tudor, BAZ2B block)
CCC(=O)Nc1c2c(nn1-c1ccc(C)cc1C)CSC2	G9a block 50µM
N#Cc1ccc(OCC(=O)N2CCN(S(=O)(=O)c3ccc(Cl)s3)CC2)cc1	none
CCn1cc(C(=O)Nn2cnnc2)c(=O)c2ccc(C)nc21	JMJD2A Tudor inconclusive, G9a block 50.1µM
COc1cc(CNC2CCCc3ccccc32)cc(OC)c1OC (centres undefined)	HP1b binding inh inconclusive, JMJD2A Tudor 10µM, BAZ2B block 70.8µM, G9a block inconclusive
COc1ccc(N2CCN(C(=O)CCn3cnc4onc(-c5ccc(F)cc5)c4c3=O)CC2)cc1	ALOX12 inh inconclusive, JMJD2A Tudor inconclusive, BAZ2B block inconclusive, G9a block 14µM (no result: PLK1 PBD inh)
O=c1ccc(-c2cc(-c3cccc4cn[nH]c34)cn3cncc23)c[nH]1	ALOX12 inh 31.6µM (no result: PLK1 PBD inh, HP1b binding inh, JMJD2A Tudor, BAZ2B block, G9a block)
Cc1nc(N)[nH]c(=O)c1CCC(=O)OCC(C)C	none
CCC(C)(C)NC(=O)c1cn(-c2ccccc2)nn1	none (no result: PLK1 PBD inh, HP1b binding inh, JMJD2A Tudor, BAZ2B block, G9a block)
O=c1cc2nc(-c3ccccc3F)nc(SCc3ccc(Br)cc3)n2[nH]1	JMJD2A Tudor inconclusive, BAZ2B block 50µM (no result: PLK1 PBD inh)
CC1=[N+](C)c2ccc3ccccc3c2C1(C)C	ALOX12 inh inconclusive, JMJD2A Tudor inconclusive, BAZ2B block 50.1µM, G9a block 8.91µM
O=C(Cn1c(-c2ccccc2)c[n+]2ccsc12)c1ccc(Br)cc1	PLK1 PBD inh inconclusive, G9a block inconclusive
N#Cc1ccccc1S(=O)(=O)N1CCN(S(=O)(=O)c2ccc(Br)c(C(=O)O)c2)CC1	PLK1 PBD inh inconclusive
Cn1cc(SCC(=O)Nc2nccs2)c2ccccc21	ALOX12 inh inconclusive
O=C(CSc1nc2ccc([N+](=O)[O-])cc2[nH]1)NC1CCCCCC1	G9a block 45µM
Cc1ccc(-c2csc3nc[nH]c(=O)c23)cc1C	ALOX12 inh inconclusive
CCOC(=O)C(NC(=O)c1ccc(C(F)(F)F)nc1)C(=O)OCC	none (no result: PLK1 PBD inh, HP1b binding inh, JMJD2A Tudor, BAZ2B block, G9a block)
O=C(Oc1ccc(NC2=NS(=O)(=O)c3ccccc32)cc1)c1cccnc1	none
Clc1ccc(CN2CCCC2)cc1	none (no result: PLK1 PBD inh, HP1b binding inh, JMJD2A Tudor, BAZ2B block, G9a block)
COc1ccc(NC(=O)c2cc3ccccc3cc2O)cc1	PLK1 PBD inh 30µM, JMJD2A Tudor inconclusive
CN(C(=O)COC(=O)c1ccc(=O)n(Cc2ccccc2)n1)c1ccccc1	ALOX12 inh inconclusive, PLK1 PBD inh 17µM, JMJD2A Tudor inconclusive
Oc1ccc(C2CNCCc3c2cc(O)c(O)c3Cl)cc1 (centres undefined)	ALOX12 inh inconclusive, JMJD2A Tudor 35.5µM!, G9a block 5.32µM!
O=S(=O)(Nc1cccnc1)c1cccc(C(F)(F)F)c1	none
O=C(c1ccccc1)N1CCN(C2CCCCC2)CC1	ALOX12 inh inconclusive, HP1b binding inh inconclusive, JMJD2A Tudor 7.1µM, BAZ2B block inconclusive, G9a block 7.9µM
O=C1NC2(CCN(CC3CCCC3)CC2)Oc2ccccc21	ALOX12 inh 25µM (no result: PLK1 PBD inh, HP1b binding inh, JMJD2A Tudor, BAZ2B block, G9a block)
CC(=O)c1cccc(OCc2cc(C(=O)N(C)CCC3CCOCC3)no2)c1	PLK1 PBD inh inconclusive, G9a block 45µM
CCc1cccc(CC)c1NC(=S)NCCc1c(C)[nH]c2ccccc12	ALOX12 inh inconclusive, JMJD2A Tudor 45µM, BAZ2B block 32µM, G9a block 45µM
CN(C)/C=C1/C=C(c2ccccc2)OC1=O	ALOX12 inh inconclusive, G9a block 35µM
O=C(NCc1cccnc1)C1CCCN(S(=O)(=O)c2ccccc2)C1 (centres undefined)	none
Cc1csc(N/N=C\c2cccnc2)n1	G9a block 44.7µM (no result: BAZ2B block)
Cc1cc(CNC(=O)C2CCC(=O)N(CCc3cccc(F)c3)C2)nn1C (centres undefined)	none
Cc1nnc2sc(-c3ccc(CNC(=O)c4ccccc4Cl)cc3)nn12	none (no result: PLK1 PBD inh, HP1b binding inh, JMJD2A Tudor, BAZ2B block, G9a block)
CCN(CC)C(=O)C(=O)c1cccn1-c1ccc(C#N)cc1	none (no result: G9a block)
Cc1ccc(C(=O)N/C(=C\c2ccc(Br)cc2)c2nc(=S)[nH][nH]2)cc1	ALOX12 inh 16µM, JMJD2A Tudor 45µM, BAZ2B block inconclusive
CCOC(=O)c1c(NC(=O)CSc2nc(-c3ccc(OC)cc3)cc(C(F)(F)F)n2)sc(C)c1C	G9a block 4.5µM (no result: PLK1 PBD inh)
COc1ccc(CNc2ncncc2-c2cccnc2)c(OC)c1	ALOX12 inh inconclusive (no result: PLK1 PBD inh, HP1b binding inh, JMJD2A Tudor, BAZ2B block)
CSCc1ccc(C(=O)N2CCCC(Nc3ccc(F)cc3)C2)o1 (centres undefined)	JMJD2A Tudor inconclusive, BAZ2B block inconclusive, G9a block inconclusive
O=C(O)CN1C(=O)/C(=C\c2cc(Br)ccc2OCc2ccc([N+](=O)[O-])cc2)SC1=S	ALOX12 inh 8.9µM, PLK1 PBD inh 21µM, JMJD2A Tudor 56µM, BAZ2B block 45µM, G9a block 20µM
COc1ccc2[nH]c(C)c(CCNC(=S)Nc3cccc(C)c3C)c2c1	ALOX12 inh inconclusive, HP1b binding inh inconclusive, JMJD2A Tudor 56µM, BAZ2B block 35µM, G9a block inconclusive
COc1ccc(C(=O)Nc2cc3c4c(c2)C(C)C(=O)N4CCC3)cc1 (centres undefined)	ALOX12 inh inconclusive
N#Cc1c(-c2ccccc2Cl)cc(C2CC2)nc1N	ALOX12 inh inconclusive, JMJD2A Tudor inconclusive

Screening data: PubChem, National Center for Advancing Translational Sciences (NCATS)
